A selection: hits, their analogues and other compounds. The true share with any hit is near 3.1%.
EPAC2 antag: human EPAC2 antagonism, validation | EPAC2 Rap1B BODIPY-GDP exchange, fluorescence | Potency, µM (highest dose often 112 µM), most hits filed as inhibitors | 16,000 tested, 1.7% active | Q8WZA2; further: nearly all actives have a fitted effect of over 40% in size
Target sequence (Q8WZA2 whole entry, looked up): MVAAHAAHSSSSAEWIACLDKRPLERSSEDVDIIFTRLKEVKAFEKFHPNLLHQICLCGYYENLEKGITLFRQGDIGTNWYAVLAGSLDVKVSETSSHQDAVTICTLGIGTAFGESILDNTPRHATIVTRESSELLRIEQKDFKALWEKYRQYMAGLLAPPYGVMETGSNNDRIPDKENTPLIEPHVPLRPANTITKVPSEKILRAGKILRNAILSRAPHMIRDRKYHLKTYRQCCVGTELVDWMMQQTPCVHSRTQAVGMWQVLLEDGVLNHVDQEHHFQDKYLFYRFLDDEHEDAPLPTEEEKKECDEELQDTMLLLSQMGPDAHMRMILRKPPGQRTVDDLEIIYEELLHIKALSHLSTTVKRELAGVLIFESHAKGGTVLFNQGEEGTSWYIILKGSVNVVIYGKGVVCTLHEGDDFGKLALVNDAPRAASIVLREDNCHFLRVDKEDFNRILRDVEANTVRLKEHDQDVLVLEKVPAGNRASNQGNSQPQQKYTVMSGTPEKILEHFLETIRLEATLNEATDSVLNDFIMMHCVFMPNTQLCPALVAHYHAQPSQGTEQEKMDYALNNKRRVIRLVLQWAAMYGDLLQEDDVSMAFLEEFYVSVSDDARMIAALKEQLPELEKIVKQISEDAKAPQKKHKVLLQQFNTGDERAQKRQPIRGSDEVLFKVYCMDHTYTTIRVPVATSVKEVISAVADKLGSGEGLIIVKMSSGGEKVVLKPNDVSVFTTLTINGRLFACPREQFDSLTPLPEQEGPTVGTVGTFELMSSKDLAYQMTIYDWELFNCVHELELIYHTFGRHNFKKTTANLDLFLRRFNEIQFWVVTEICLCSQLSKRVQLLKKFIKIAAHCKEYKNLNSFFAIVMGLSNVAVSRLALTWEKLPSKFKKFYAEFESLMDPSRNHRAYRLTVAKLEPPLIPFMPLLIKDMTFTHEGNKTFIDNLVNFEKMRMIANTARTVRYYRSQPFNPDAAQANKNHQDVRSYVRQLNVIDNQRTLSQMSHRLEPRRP
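Fluorescent exchange read-out: 100 nM EPAC2 with 250 nM RAP1B–BODIPY-GDP and 50 uM GDP; BODIPY-GDP release lowers fluorescence. Read at 480/540 nm every 5 min for 30 min at room temperature; normalized to 6.5 mM cAMP.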
EPAC1 agonist: human EPAC1 agonism, validation; O95398; EPAC1 Rap1b BODIPY-GDP exchange, fluorescence; Potency, µM, most hits filed as activators; 16,000 tested, 1% active; AID 1645883; further: nearly all actives have a fitted effect of over 70% in size
Each line names hits and unclear results; the compound was inactive in the other large screens; ! = not confirmed by another sample. The call rests on the fitted dose curve; in most records, active means well fitted curve in the direction sought with a large enough effect; inconclusive means small, poorly fitted or top-dose-only effect, or another doubt; inactive means no such curve, though single readings can be large; an effect the other way counts as inactive or inconclusive.

OC1(c2cccnc2)CCN(Cc2ccc3c(c2)CN(Cc2cccc(C(F)(F)F)c2)CCO3)CC1	none
COC(=O)c1c(OC)cc2c(c1C)Oc1c(Cl)c(OC(C)=O)c(Cl)c(C)c1C(=O)O2	EPAC2 antag 11.2µM
O=C(c1cccc(F)c1)N1CCC[C@@]2(CCN(c3cccc(-c4ccccc4)c3)C2)C1	none
COc1cccc(Nc2ncc3nc(-c4ccc(Cl)cc4)c(=O)n(CCC#N)c3n2)c1	EPAC2 antag inconclusive
COc1ccc(C(=O)c2ccccc2)c(O)c1	EPAC2 antag 39.8µM!
CC#CCC(C)[C@H](O)/C=C/[C@@H]1[C@H]2c3cccc(CCCC(=O)O)c3O[C@H]2C[C@H]1O (some centres undefined)	none
COC[C@H](c1ccc(C(F)(F)F)cc1)N1CCN(C2(C)CCN(C(=O)c3c(C)ncnc3C)CC2)C[C@H]1C	none
CN(Cc1ccco1)c1ncnc2ccc(-c3cccnc3)cc12	none
COC(=O)N1CCC2(CC1)CCN(c1cccc(-c3ccccc3)c1)CC2	EPAC1 agonist 100µM
CO[C@H]1C=CO[C@@]2(C)Oc3c(C)c(O)c4c(O)c(c5c(c4c3C2=O)=NC2(CCN(CC(C)C)CC2)N=5)NC(=O)/C(C)=C\C=C/[C@H](C)[C@H](O)[C@@H](C)[C@@H](O)[C@@H](C)[C@H](OC(C)=O)[C@@H]1C	EPAC2 antag inconclusive
CC(CN1c2ccccc2Sc2cccnc21)N(C)C (centres undefined)	none
COc1ccc(-c2nc3cnc(Oc4ccccc4)nc3n(CCC#N)c2=O)cc1	EPAC1 agonist inconclusive
CN1[C@@H]2CCC[C@@H]1CC(NC(=O)c1nn(C)c3ccccc13)C2 (some centres undefined)	none
CC(=O)N[C@@H](CSC/C=C(\C)CC/C=C(\C)CC/C=C(\C)CCC=C(C)C)C(=O)O	EPAC2 antag 89µM!
CN(C)CC/C=C1/c2ccccc2CSc2ccccc21	none
COc1ccccc1-c1nc(N(C)Cc2ccco2)c2ccccc2n1	EPAC2 antag inconclusive
CC(C)=CCc1c2c(c3occ(-c4ccc(O)cc4)c(=O)c3c1O)C=CC(C)(C)O2	EPAC2 antag 31.6µM
COc1cccc(-c2nc3cc(SC)ccc3cc2CN(C(=O)c2sccc2C)C2CC2)c1	EPAC2 antag 40µM, EPAC1 agonist inconclusive
O=C1N[C@@H](Cc2c[nH]c3ccccc23)C(=O)N[C@H]1Cc1c[nH]c2ccccc12	none
COc1ccc2c(c1)c(CC(=O)O)c(C)n2Cc1ccc(Cl)cc1	none
Cc1cnc(C)c(-c2ccc3c(c2)CC(CNC(=O)Cc2c(C)[nH]c4ccccc24)O3)n1 (centres undefined)	none
COc1ccc(OC)c(-c2ccc(O)c(CN3CCc4c([nH]c5ccccc45)C3)c2)c1	none
Cc1sc(N)c(C(=O)c2cccc(C(F)(F)F)c2)c1C	EPAC2 antag 56.2µM
COC(=O)c1c(C)cc(OC)cc1O	EPAC2 antag inconclusive
CC[C@@H](C)[C@H](N)C(=O)O	none
COc1ccc2[nH]cc(CCNc3ccnc(-c4ccc(N(C)C)cc4)n3)c2c1	EPAC1 agonist inconclusive
COc1ccc2[nH]cc(CCNc3ccnc(-c4ccoc4)n3)c2c1	EPAC2 antag 89.1µM
CCCCCCCCCc1ccc(OCCOCCO)cc1	EPAC2 antag inconclusive
Cc1ccc(C(=O)Nc2cccc(-c3nc(CNC(=O)c4ccc(F)cc4Cl)c(C)o3)c2)s1	none
C1=Cc2ccccc2/C1=C\c1ccc2c(c1)OCO2	EPAC2 antag inconclusive, EPAC1 agonist 100µM
O=c1c(-c2ccccc2)nc2cnc(N3CCNCC3)nc2n1Cc1ccc(F)cc1	none
CCOC(=O)N1CCN(Cc2ccc3c(c2)CN(C(=O)c2ccc4ncccc4c2)CCO3)CC1	none
